Several values for one entry are separate records, joined by “and”; a condition that tells them apart may be missing. Equal entries are not always repeated. Records with an inconclusive call do not appear. A call without a number means that no potency is given here. Activity calls are given as the source filed them. Unless noted, calls follow the shape of the full dose curve.
Key:
[1] = molecular target: Gonadotropin-releasing hormone receptor (Homo sapiens) (UniProt P30968); assay: Human gonadotropin-releasing hormone receptor (GnRHR) small molecule agonists, calcium flux assay in GnRHR-HEK293 cells (AID 1920063); also: nearly all actives have a fitted effect of over 35% in size
Chain of Gonadotropin-releasing hormone receptor (Homo sapiens) (P30968 whole entry, looked up): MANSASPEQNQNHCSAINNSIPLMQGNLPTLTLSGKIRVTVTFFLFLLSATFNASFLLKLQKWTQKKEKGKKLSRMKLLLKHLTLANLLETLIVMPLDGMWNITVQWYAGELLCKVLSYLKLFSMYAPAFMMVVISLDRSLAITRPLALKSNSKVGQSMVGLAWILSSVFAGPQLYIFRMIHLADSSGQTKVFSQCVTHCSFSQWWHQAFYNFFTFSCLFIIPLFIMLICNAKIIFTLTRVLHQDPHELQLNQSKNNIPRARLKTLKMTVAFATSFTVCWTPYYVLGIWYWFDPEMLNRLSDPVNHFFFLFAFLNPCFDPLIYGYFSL
In short: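 Compounds dissolved in DMSO are pin-transferred onto dye-loaded GnRHR-HEK293 cells, which were seeded 18 h before at 37 C/5% CO2. Calcium signal is read as fluorescence intensity at 1 s intervals for 3 min.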

[2] = molecular target: KiSS-1 receptor (Homo sapiens) (UniProt Q969F8); assay: Human kisspeptin (KISS1R) small molecule agonists, calcium flux assay in KISS1R-HEK293 cells (AID 1920064; active = well fitted activation curve with a large enough effect in the repeat runs)
Chain of KiSS-1 receptor (Homo sapiens) (Q969F8 whole entry, looked up): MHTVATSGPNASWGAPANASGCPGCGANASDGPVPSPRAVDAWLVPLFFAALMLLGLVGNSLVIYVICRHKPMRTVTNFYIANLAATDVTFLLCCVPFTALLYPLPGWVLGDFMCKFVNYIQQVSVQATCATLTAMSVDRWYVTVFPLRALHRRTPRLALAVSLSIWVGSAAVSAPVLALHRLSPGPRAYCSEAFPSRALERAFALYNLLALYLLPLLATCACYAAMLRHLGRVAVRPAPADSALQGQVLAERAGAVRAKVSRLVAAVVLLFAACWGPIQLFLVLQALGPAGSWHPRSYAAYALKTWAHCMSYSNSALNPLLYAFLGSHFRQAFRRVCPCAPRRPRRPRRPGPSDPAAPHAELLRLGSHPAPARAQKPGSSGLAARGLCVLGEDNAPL
In short: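 Cell line: HEK293, stable human KISS1R. Dye loading 1 h at 37 C after 18 h culture. Read: kinetic fluorescence, 480/540 nm, 3 min at 1 s intervals.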

[3] = G protein-coupled receptor (GPCR) small molecule agonists, calcium flux assay: HEK293 wild type cell line counter screen (AID 1920065)
In short: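 Tox21 10K compounds, 15 concentrations each in triplicate, pin-transferred in DMSO onto dye-loaded cells; kinetic read at 480/540 nm for 3 min, 1 s intervals.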

[4] = p53 small molecule agonists, cell-based qHTS assay with human liver microsomes (AID 1963577);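 also: p53 response element beta-lactamase reporter cells with liver microsomes plus NADPH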
In short: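 Reporter activation was measured by LiveBLAzer fluorescence intensity in p53RE-bla cells, which had been exposed to compounds for 16 h at 37 C alongside 0.5 mg/mL human liver microsomes and 0.5 mg/mL NADPH (final concentrations).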

[5] = p53 small molecule agonists, cell-based qHTS assay with rat liver microsomes (AID 1963578)
In short: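 Compound in DMSO added to p53RE-bla cells 5 h post-plating; rat microsomes/NADPH 0.5 mg/mL final; 16 h, 37 C; LiveBLAzer 2 h RT.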

[6] = p53 small molecule agonists, cell-based qHTS assay with human liver microsomes: qHTS cell viability counter screen (AID 1963579); also: nearly all actives have a fitted effect of over 45% in size
In short: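 HLM-supplemented (0.5 mg/mL final) and NADPH-supplemented (0.5 mg/mL final) p53RE-bla cultures, 4,000 cells per well, were dosed with compounds in DMSO for 16 h at 37 C; luminescent ATP detection (CellTiter-Glo, 30 min, room temperature) quantified surviving cells.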

[7] = p53 small molecule agonists, cell-based qHTS assay with rat liver microsomes: qHTS cell viability counter screen (AID 1963580); also: nearly all actives have a fitted effect of over 45% in size; also: potency is read from the fitted curve at half-maximal effect
In short: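 After the beta-lactamase ratio was read, CellTiter-Glo was added to the same wells and luminescence measured at 30 min; cells had been treated 16 h at 37 C with compounds, rat liver microsomes and NADPH (0.5 mg/mL final each).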

[8] = p53 small molecule agonists, cell-based qHTS assay: qHTS cell viability counter screen (AID 1963581); also: nearly all actives have a fitted effect of over 45% in size; also: potency is read from the fitted curve at half-maximal effect
In short: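 ATP content measured by luminescence in HCT-116 p53RE-bla cells treated 16 h at 37 C, same wells as the reporter screen.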

[9] = p53 small molecule agonists, cell-based qHTS assay (AID 1963582; active = well fitted activation curve with a large enough effect in the signal ratio in the repeat runs, not every such curve was filed as active; the % refers to the signal ratio)
In short: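 16 h compound exposure (37 C) of p53 response element–bla cells, preceded by 5 h recovery at 37 C/5% CO2; read-out via LiveBLAzer B/G FRET substrate, 2 h RT, fluorescence intensity.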

[10] = molecular target: 5-hydroxytryptamine receptor 2A (Homo sapiens) (UniProt P28223); assay: 5-hydroxytryptamine receptor 2A (HTR2A) small molecule antagonists, cell-based qHTS assay (AID 1963586); also: nearly all actives have a fitted effect of over 45% in size
Chain of 5-hydroxytryptamine receptor 2A (Homo sapiens) (P28223 whole entry, looked up): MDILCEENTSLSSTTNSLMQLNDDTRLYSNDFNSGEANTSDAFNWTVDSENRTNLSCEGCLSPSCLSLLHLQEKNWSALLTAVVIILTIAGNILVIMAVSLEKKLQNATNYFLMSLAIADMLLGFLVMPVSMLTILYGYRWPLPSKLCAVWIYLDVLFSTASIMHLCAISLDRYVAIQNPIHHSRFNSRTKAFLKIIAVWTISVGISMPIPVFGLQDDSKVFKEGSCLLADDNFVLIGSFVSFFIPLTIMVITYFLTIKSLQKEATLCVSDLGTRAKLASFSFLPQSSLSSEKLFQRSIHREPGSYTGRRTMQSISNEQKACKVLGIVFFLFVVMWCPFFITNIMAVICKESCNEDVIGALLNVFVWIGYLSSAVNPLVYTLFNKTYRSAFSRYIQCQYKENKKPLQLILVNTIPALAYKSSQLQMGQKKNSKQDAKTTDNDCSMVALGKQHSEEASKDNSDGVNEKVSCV
In short: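 CHO cells stably expressing human HTR2A were plated for 18 h at 37 C, then loaded with calcium dye for 1 h. Compounds were preincubated 5 min at room temperature before DOI (4 nM solution) was added. Kinetic fluorescence was read for 3 min.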

[11] = molecular target: 5-hydroxytryptamine receptor 2A (Homo sapiens) (UniProt P28223); assay: 5-hydroxytryptamine receptor 2A (HTR2A) small molecule agonists, cell-based qHTS assay (AID 1963587); also: nearly all actives have a fitted effect of over 30% in size; also: potency is read from the fitted curve at half-maximal effect
In short: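 CHO cells stably expressing human HTR2A, plated 18 h, loaded with calcium dye 1 h at 37 C. Agonist mode: compounds added and intracellular calcium fluorescence recorded kinetically for 2 min at 1 sec intervals.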

[12] = molecular target: Muscarinic acetylcholine receptor M1 (Homo sapiens) (UniProt P11229); assay: Cholinergic receptor muscarinic 1 (CHRM1) small molecule antagonists, cell-based qHTS assay (AID 1963588); also: nearly all actives have a fitted effect of over 40% in size
Chain of Muscarinic acetylcholine receptor M1 (Homo sapiens) (P11229 whole entry, looked up): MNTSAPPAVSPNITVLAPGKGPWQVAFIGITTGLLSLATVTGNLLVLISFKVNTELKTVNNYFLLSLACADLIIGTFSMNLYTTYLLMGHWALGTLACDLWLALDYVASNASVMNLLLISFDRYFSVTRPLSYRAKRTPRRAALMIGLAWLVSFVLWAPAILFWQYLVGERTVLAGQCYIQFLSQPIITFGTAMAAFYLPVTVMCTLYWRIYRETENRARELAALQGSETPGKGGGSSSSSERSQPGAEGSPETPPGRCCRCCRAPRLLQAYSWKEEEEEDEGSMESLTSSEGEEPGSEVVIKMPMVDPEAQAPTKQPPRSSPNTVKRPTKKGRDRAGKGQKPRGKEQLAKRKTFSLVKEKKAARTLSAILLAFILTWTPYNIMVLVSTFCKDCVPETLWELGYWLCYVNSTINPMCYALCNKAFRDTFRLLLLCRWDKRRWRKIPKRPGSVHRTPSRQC
In short: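 Compounds were tested at 15 concentrations in three independent runs. Dye-loaded CHRM1-CHO cells were exposed 5 min at room temperature before stimulation by acetylcholine added at 50nM. Intracellular calcium was read kinetically on FDSS for 3 min.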

[13] = molecular target: Muscarinic acetylcholine receptor M1 (Homo sapiens) (UniProt P11229); assay: Cholinergic receptor muscarinic 1 (CHRM1) small molecule agonists, cell-based qHTS assay (AID 1963589); also: nearly all actives have a fitted effect of over 35% in size; also: potency is read from the fitted curve at half-maximal effect
In short: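 Homogeneous fluorescence calcium flux, agonist mode. Human M1-expressing CHO cells; compound dosed at 15 concentrations, three independent runs; signal sampled every 1 sec.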

[14] = cAMP Responsive Elements (CRE) small molecule agonists, cell-based qHTS assay (AID 1963590); also: potency is read from the fitted curve at half-maximal effect
In short: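 HEK 293T cells stably bearing CRE-bla were plated at 2,000 cells per well and rested 18 h. Compounds, positive controls or DMSO were added for 3 h at 37 C. LiveBLAzer B/G substrate was then loaded for 2 h at room temperature.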

[15] = cAMP Responsive Elements (CRE) small molecule antagonists, cell-based qHTS assay (AID 1963591; active = well fitted inhibition curve with a large enough effect in the signal ratio in the repeat runs, not every such curve was filed as active; the % refers to the signal ratio; also: potency is read from the fitted curve at half-maximal effect)
In short: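 First, CRE-bla HEK293T cells settled 18 h at 37 C. Next, compound and 0.25 uM final NKH477 were applied for 3 h. Last, LiveBLAzer B/G substrate was loaded for 2 h at room temperature.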

[16] = molecular target: Beta-2 adrenergic receptor (Homo sapiens) (UniProt P07550); assay: Adrenergic beta2 receptor (ADRB2) small molecule antagonists, cell-based qHTS assay (AID 1963592); also: nearly all actives have a fitted effect of over 50% in size; also: potency is read from the fitted curve at half-maximal effect
Chain of Beta-2 adrenergic receptor (Homo sapiens) (P07550 whole entry, looked up): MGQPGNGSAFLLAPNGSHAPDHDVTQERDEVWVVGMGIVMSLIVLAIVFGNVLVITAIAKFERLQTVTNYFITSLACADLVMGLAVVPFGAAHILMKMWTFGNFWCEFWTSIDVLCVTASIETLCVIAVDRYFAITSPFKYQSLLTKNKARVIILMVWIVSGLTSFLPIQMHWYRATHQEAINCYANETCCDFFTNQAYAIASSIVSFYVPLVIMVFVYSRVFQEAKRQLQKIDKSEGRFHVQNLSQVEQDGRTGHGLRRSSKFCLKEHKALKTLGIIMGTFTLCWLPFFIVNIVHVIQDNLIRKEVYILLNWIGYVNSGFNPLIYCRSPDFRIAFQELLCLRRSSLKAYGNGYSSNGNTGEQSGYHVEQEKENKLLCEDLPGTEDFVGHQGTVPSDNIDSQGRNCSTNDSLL
In short: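 Assay format: CHO-ADRB2 cells, 18-20hr seeding at 37C/5% CO2, then compound plus 1nM isoproterenol agonist mix for 0.5hr RT. Homogeneous time-resolved fluorescence cAMP detection after 1hr, expressed as 665/615 nm ratio.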

[17] = molecular target: D(2) dopamine receptor (Homo sapiens) (UniProt P14416); assay: Dopamine D2 receptor (DRD2) small molecule agonists, cell-based qHTS assay (AID 1963594); also: nearly all actives have a fitted effect of over 35% in size
Chain of D(2) dopamine receptor (Homo sapiens) (P14416 whole entry, looked up): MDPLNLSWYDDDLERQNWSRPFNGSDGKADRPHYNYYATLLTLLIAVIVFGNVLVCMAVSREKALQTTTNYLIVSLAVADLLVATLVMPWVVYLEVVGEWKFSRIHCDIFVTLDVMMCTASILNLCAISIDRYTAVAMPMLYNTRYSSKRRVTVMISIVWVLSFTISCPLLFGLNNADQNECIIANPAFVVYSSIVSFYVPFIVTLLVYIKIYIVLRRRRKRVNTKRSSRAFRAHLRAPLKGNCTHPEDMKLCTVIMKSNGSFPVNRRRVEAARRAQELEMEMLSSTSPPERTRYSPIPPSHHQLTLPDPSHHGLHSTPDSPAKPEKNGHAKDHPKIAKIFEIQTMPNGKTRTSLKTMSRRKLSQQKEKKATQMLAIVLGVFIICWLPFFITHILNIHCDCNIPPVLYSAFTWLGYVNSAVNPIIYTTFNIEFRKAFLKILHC
In short: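 HEK293 cells stably expressing human DRD2, pre-treated with PDE inhibitor Ro20-1724 (0.1 mM final) and compound 10 min at room temperature, then stimulated with NKH477 (200nM […]) for 30 min. cAMP read by HTRF (665/620 nm).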

[18] = molecular target: D(2) dopamine receptor (Homo sapiens) (UniProt P14416); assay: Dopamine D2 receptor (DRD2) small molecule antagonists, cell-based qHTS assay (AID 1963595; active = well fitted inhibition curve with a large enough effect in the signal ratio in the repeat runs, with a control signal flat; the % refers to the signal ratio)
In short: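 In this cell-based antagonist screen, compounds act for 10 min at room temperature before a 30 min challenge with 12 nM quinpirole and 200 nM NKH477. cAMP is quantified by HTRF competition in DRD2-HEK293 cells containing 0.1 mM Ro20-1724.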

[19] = Nuclear factor erythroid 2-related factor 2/antioxidant responsive element (Nrf2/ARE) small molecule agonists: luciferase reporter gene qHTS assay in human keratinocytes (AID 1919969); also: nearly all actives have a fitted effect of over 35% in size; also: potency is read from the fitted curve at half-maximal effect
[20] = molecular target: Beta-2 adrenergic receptor (Homo sapiens) (UniProt P07550); assay: Adrenergic beta2 receptor (ADRB2) small molecule agonists, cell-based qHTS assay (AID 1963593); also: potency is read from the fitted curve at half-maximal effect;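 as to activation: CHO cells stably overexpressing human ADRB2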
In short: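 CHO cells stably over-expressing ADRB2 were plated overnight at 37C, then dosed with compounds plus a stimulation mix containing 100uM IBMX and 25uM Ro-20-1724 for 0.5hr at room temperature. cAMP was measured by HTRF competition, 1hr.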

SMILES	Potency [1]	Potency [2]	Potency [3]	Potency [4]	Potency [5]	Potency [6]	Potency [7]	Potency [8]	Potency [9]	Potency [10]	Potency [11]	Potency [12]	Potency [13]	Potency [14]	Potency [15]	Potency [16]	Potency [17]	Potency [18]	Potency [19]	Potency [20]
Cc1cc(Nc2ccc(O)cc2)ccc1N	inactive	inactive	inactive	inactive	inactive	inactive	inactive	inactive	inactive	inactive	inactive	inactive	inactive	inactive	inactive					
Cc1ccc([N+](=O)[O-])cc1Cl	inactive	inactive	inactive	inactive	inactive	inactive	inactive	inactive	inactive	inactive	inactive	inactive	inactive	inactive	inactive	inactive	inactive	inactive		
S=c1[nH]c2ccccc2s1		inactive	inactive		inactive		inactive			inactive	inactive		inactive	48.6 µM (active)					21.7 µM (active)	
CC(C)CCCC(C)CC=O (configuration not stated)				inactive	inactive	inactive	inactive	inactive	inactive	inactive		inactive			inactive	inactive	inactive	inactive	inactive	
CCN(CC)CCOC(=O)C1(C2CCCCC2)CCCCC1		inactive	inactive			inactive	inactive												inactive	
CCOC(=O)[C@H](CCc1ccccc1)N[C@H]1CCc2ccccc2N(CC(=O)O)C1=O			inactive			inactive	inactive	inactive								23.7 µM (active)		inactive	inactive	
CC[C@@]1(O)C(=O)OCc2c1cc1n(c2=O)Cc2cc3c(CN(C)C)c(O)ccc3nc2-1		inactive					inactive									inactive	inactive	inactive	inactive	inactive
C=CC(=O)Nc1cc2c(Nc3ccc(F)c(Cl)c3)ncnc2cc1OCCCN1CCOCC1		inactive	inactive		inactive	inactive	inactive		inactive		inactive	inactive	inactive			inactive		inactive	inactive	
c1cc(N(CC2CO2)CC2CO2)ccc1OCC1CO1 (configuration not stated)		inactive	inactive			inactive	inactive	inactive		inactive	inactive	inactive	inactive			inactive	inactive	inactive	27.3 µM (active) and 24.3 µM (active)	
CCCCN(CCCC)c1ccc(C(=O)c2ccccc2C(=O)O)c(O)c1			inactive	inactive	inactive		41.2 µM (active)	20.6 µM (active)			55.5 µM (active)	inactive	49.4 µM (active)			inactive	inactive	inactive	inactive	
CC(COc1ccc(C(C)(C)C)cc1)OS(=O)OCCCl (configuration not stated)		inactive	inactive		inactive	inactive	inactive		inactive	inactive	inactive	inactive	inactive	inactive	43.5 µM (active)	inactive	inactive	inactive	inactive	
CCCn1cc[n+](C)c1C	inactive	inactive	inactive	inactive	inactive	inactive	inactive	inactive	inactive	inactive	inactive	inactive	inactive	inactive	inactive	inactive	inactive			inactive
Cc1ccc(O)c(O)c1			inactive	inactive	inactive	inactive	inactive				inactive	inactive	inactive	inactive	inactive	inactive			66.6 µM (active)	
O=C1c2ccccc2C(=O)c2c1ccc(O)c2O		inactive		inactive	inactive	inactive	inactive	inactive	inactive	inactive	inactive	inactive	inactive	inactive		inactive	inactive		inactive	inactive
CCC(C)N (configuration not stated)		inactive	inactive			inactive	inactive	inactive		inactive	inactive	inactive	inactive	inactive	inactive	inactive	inactive	inactive	inactive	
CC1(C)CCC(C)(C)c2cc(C(=O)Nc3ccc(C(=O)O)cc3)ccc21		inactive	inactive		inactive								inactive			inactive	inactive	inactive	inactive	
O=C(CC(=O)C(F)(F)F)c1ccccc1		inactive		inactive		inactive		inactive	inactive	inactive	49.7 µM (active)	inactive	inactive	inactive	inactive	inactive	inactive	inactive	49.2 µM (active)	13.9 µM (active)
CC(=O)[C@]1(O)Cc2c(O)c3c(c(O)c2[C@@H](O[C@H]2C[C@H](N)[C@H](O)[C@H](C)O2)C1)C(=O)c1ccccc1C3=O		inactive	inactive					inactive						inactive					2.66 µM (active)	

From PubChem BioAssay (Tox21)
